# Vaccinia Venus: qHTS for Stage-Specific Inhibitors of Vaccinia Orthopoxvirus: Venus Reporter Primary qHTS | Vaccinia virus Venus reporter expression, fluorescence | Potency, µM (series often up to 36.5 µM), inactives show at the highest dose activity change, negative = inhibition, usual class: inhibitors | 0.46% of 330,000 active | AID 720580, 2013; calls by dose curve; tested in A549 cells; also: potency is read from the fitted curve at half-maximal effect; nearly all actives have a fitted effect of over 30% in size
# Giardia FBPA inh: qHTS Assay for Inhibitors of Fructose-1,6-bisphosphate Aldolase from Giardia Lamblia; purified Giardia FBPA; Potency, µM (doses to about 59.6 µM), without a hit: top-dose activity, negative = inhibition, most hits filed as inhibitors; 0.71% of 290,000 active; AID 2451, 2010; also: potency is read from the fitted curve at half-maximal effect; nearly all actives have a fitted effect of over 55% in size
# Target sequence (A8B2U2 whole entry, looked up): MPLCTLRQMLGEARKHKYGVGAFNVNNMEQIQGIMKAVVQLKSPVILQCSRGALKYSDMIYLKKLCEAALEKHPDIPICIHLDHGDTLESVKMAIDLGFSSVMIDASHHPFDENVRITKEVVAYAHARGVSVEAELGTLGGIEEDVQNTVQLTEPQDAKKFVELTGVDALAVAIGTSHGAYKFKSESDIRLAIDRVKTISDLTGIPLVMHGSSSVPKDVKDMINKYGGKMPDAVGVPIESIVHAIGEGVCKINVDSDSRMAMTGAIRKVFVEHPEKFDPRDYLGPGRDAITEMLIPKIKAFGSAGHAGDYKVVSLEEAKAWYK
#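 Giardia FBPA (40 nM reagent) was preincubated 10 min at RT with compound (up to 57.5 uM final), then substrate plus GAPDH/TPI/NAD/arsenate coupling system with diaphorase/resazurin was added; resorufin fluorescence (525/598 nm) was read after 20 min.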
# HCV inhibitor: qHTS Assay for Inhibitors of Hepatitis C Virus (HCV) | 3.4% of 340,000 active | AID 651820, 2012 | Huh7.5.1 HCVcc-Cre infection, luciferase reporter, 44 h | Potency, µM (series often up to 41.8 µM), without a hit: at the top dose activity change, negative = inhibition, hits mostly inhibitors; also: potency is read from the fitted curve at half-maximal effect
#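 1,000 cells/well; 4 h culture; + compound; + HCVcc-Cre (~0.5 moi); 44 h; luciferase substrate, RT 15 min; read 15 sec.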
# HCMV inh: qHTS Assay for inhibitors of the human cytomegalovirus (HCMV); HFF cells, HCMV-luciferase reporter, 72 h; hits give low values; activity change, negative = inhibition, % at 57.5 µM; 4.5% of 410,000 active; AID 1259415, 2018; in the data active = activity change below about -60%; inconclusive = no clear call, values can overlap the other calls; inactive = above about -39%
#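 HFF cells seeded 16 h at 37C, treated with compounds, infected with luciferase-reporter HCMV at MOI 1 PFU/cell; luciferase read at 72 h post infection, normalized to buffer-only and Salinomycin controls.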
# Vaccinia mCherry: qHTS for Stage-Specific Inhibitors of Vaccinia Orthopoxvirus: mCherry Reporter Primary qHTS; Vaccinia virus mCherry reporter infection, fluorescence; Potency, µM (series often up to 36.5 µM), inactives show at the highest dose activity change, negative = inhibition, hits mostly inhibitors; 0.63% of 310,000 active; AID 720579, 2013; calls by dose curve; tested in A549 cells; also: potency is read from the fitted curve at half-maximal effect; nearly all actives have a fitted effect of over 35% in size
# FMDV antiviral: High Throughput Screening for Foot and Mouth Disease Virus Antivirals; FMDV antiviral cell-based qHTS; Potency, µM (doses to about 57.9 µM), inactives show at the highest dose activity change, negative = inhibition, usual class: inhibitors; 1.2% of 410,000 active; calls by dose curve; tested in HEK293T cells; also: read-out not given here; potency is read from the fitted curve at half-maximal effect; nearly all actives have a fitted effect of over 45% in size
# * marks the source's active call; other numbers are inactive results; i = inactive; ? = inconclusive; / = no result given; [ ] = another dose, or the depositor's remark. A selection: hits, their analogues and other compounds. The true share with any hit is near 7.5%. Unless noted, calls follow the shape of the dose curve; as a rule, active = well fitted curve in the direction sought with a large enough effect; inconclusive = small, poorly fitted or top-dose-only effect, or another doubt; inactive = no such curve, though single readings can be large; an effect the other way counts as inactive or inconclusive. % is scaled to controls: 0 for no effect and ±100 for the full control effect.
SMILES,Vaccinia Venus,Giardia FBPA inh,HCV inhibitor,HCMV inh,Vaccinia mCherry,FMDV antiviral
Cn1cnc2cnc(Nc3ccc(F)c(Cl)c3)cc21,/,/,/,69.4,/,/
CC(=O)N1CCN(C(=O)COC(=O)/C=C/c2ccccc2[N+](=O)[O-])CC1,-15.1%,/,-5.5%,45.5,-4.7%,-26.9%
Cn1c(=O)c2c(nc(N/N=C/c3ccc(OC(=O)c4ccco4)cc3)n2Cc2ccccc2)n(C)c1=O,-3.2%,?,?,71.6,-2.1%,12.6µM*
COCCN=c1scc(-c2ccc3c(c2)NC(=O)CO3)n1/N=C(\C)c1ccc(O)cc1,9.1%,?,?,?,-11.5%,0.0%
COc1ccccc1-c1noc(-c2ccc(N3CCN(C)CC3)c([N+](=O)[O-])c2)n1,-26.2%,/,/,?,-10.2%,4.9%
Clc1ccc(Cl)c2sc(N3CCOCC3)nc12,-23.1%,/,12.6µM*,7.9,-0.9%,35.2%
CCN(C(=O)c1ccc(=O)n(C)n1)c1c(N)n(Cc2ccccc2)c(=O)[nH]c1=O,-13.0%,/,-15.1%,-76.6*,i,-11.4%
Cc1cccnc1-n1c(-c2ccco2)nc2ccccc2c1=O,-8.1%,-22.9%,7.1%,15.9,/,-7.0%
CNS(=O)(=O)c1cn(CC(=O)Nc2ccc(C(C)=O)cc2)cc1S(=O)(=O)NC,-2.4%,/,/,0.0,-0.2%,28.6%
COc1cccc(Cn2c(C)c(CNCc3cccc(C)c3)c(C(=O)O)c2C)c1,-3.9%,/,/,-10.9,-2.0%,25.0%
CCCCCCNc1nc(-c2ccc(OC)cc2)c(CCC(=O)O)s1,-2.1%,5.1%,12.8%,-61.6*,-11.3%,-10.5%
COc1ccc2c(c1)C(n1c(C)ccc1C)C(=O)N2Cc1ccc(C(F)(F)F)cc1 (stereo not given),/,/,/,14.4,/,/
Nc1nc2c(nc(SCc3ccccc3Br)n2[C@@H]2O[C@H](CO)[C@@H](O)[C@H]2O)c(=O)[nH]1,-7.0%,8.4%,4.5%,7.8,i,-10.6%
Oc1[nH]c2ccccc2c1N=Nc1nc(Nc2ccccc2)nc(N2CCOCC2)n1,/,2.0%,14.1µM*,-102.7*,/,?
O=S1(=O)N(Cc2ccccc2Cl)CCCN1Cc1ccccc1Cl,4.4%,/,/,1.4,-3.6%,10.1%
CN(Cc1ccccc1)C1=CC(=[N+]2CCCC2)CC(C)(C)C1,-4.5%,-4.5%,?,-99.2*,-25.1%,?
C=C(C)COc1ccc2c(C)c(CCC(=O)N3C[C@H]4C[C@@H](C3)c3cccc(=O)n3C4)c(=O)oc2c1,2.6%,-2.1%,9.8%,?,-7.0%,-15.2%
COC(=O)Nc1nc2ccc(SC(C)C)cc2[nH]1,?,-5.0%[21.7 µM],?,-81.7*,?,44.9%
Cc1[nH]c2ccccc2c1/C=N/Nc1nc(Nc2ccccc2)nc(N2CCOCC2)n1,/,-8.8%,?,-99.4*,/,-11.3%
CC(=O)Nc1ccc(Oc2nc(-c3ccccn3)nc3ccccc23)cc1,?,11.8%,?,-102.2*,-12.6%,?
Cc1cc2nc(-c3cccc(NC(=O)COc4ccc(Cl)c(C)c4)c3)oc2cc1C,-11.0%,/,/,95.9,-3.7%,11.7%
CSCC[C@H](N)C(=O)N[C@@H](CCCN=C(N)N)C(=O)N[C@@H](CC(C)C)C(=O)N[C@@H](Cc1ccccc1)C(=O)N[C@H](C(=O)O)C(C)C,/,-0.9%,/,/,/,/
CCCSc1ccc2nc(NC(=O)OC)[nH]c2c1,?,-7.8%,-21.0%,-19.7,?,40.9%
Cn1c(=O)c2cc(NC(=S)NCc3ccccc3F)ccc2n1Cc1cccc(C(F)(F)F)c1,-23.5%,/,/,-68.9*,i,-9.6%
O=C(C(=O)N1CCC(Cc2ccccc2)CC1)c1ccccc1,-15.6%,/,/,-22.4,-7.4%,9.1%
CC(Oc1ccc(Br)cc1)C(=O)N(Cc1nc(-c2ccccc2)no1)C(C)C (stereo not given),?,/,/,-70.4*,?,?
CC1(C)OC(C)(C)/C(=C/Nc2ccc(O)cc2)C1=O,0.3%,2.81µM*,-14.3%,-22.9,-8.2%,-8.5%
